A selection: hits, their analogues and other compounds. The true share with any hit is near 20%.
Pf growth 96h – Primary qHTS for delayed death inhibitors of the malarial parasite plastid, 96 hour incubation; P. falciparum luciferase reporter growth, 96 h; Potency, µM (titrated, usually from 28.7 µM), inactives show top-dose activity change, negative = inhibition, most hits filed as inhibitors; hit rate 6.9% among 320,000; AID 504834, 2011; also: potency is read from the fitted curve at half-maximal effect; % is scaled to controls: 0 for no effect and ±100 for the full control effect
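Erythrocytes infected with luciferase-expressing P. falciparum were dispensed at 2% hematocrit and 0.05% parasitemia (final), then incubated with compounds 96 hours at 37 C in 5% CO2. Luminescence after detection reagent addition reported growth.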
HCMV antiviral – qHTS Assay for inhibitors of the human cytomegalovirus (HCMV) | HFF cells, HCMV-luciferase reporter, 72 h; active compounds read low | activity change, negative = inhibition, % at 57.5 µM | hit rate 4.5% among 410,000 | AID 1259415, 2018; in the data active = activity change below about -60%; inconclusive = no clear call, values can overlap the other calls; inactive = above about -39%; also: % is scaled to controls: 0 for no effect and ±100 for the full control effect
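Human foreskin fibroblasts infected with luciferase-reporter HCMV at MOI 1 PFU/cell, compounds at two doses. Luciferase measured 72 h post infection; normalized to buffer-only basal and Salinomycin (10uM) controls.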
Pf growth 48h – Primary qHTS for delayed death inhibitors of the malarial parasite plastid, 48 hour incubation; P. falciparum luciferase growth in erythrocytes, 48 h; hit rate 5.9% among 310,000; Potency, µM (titrated, usually from 28.7 µM), without a hit: at the top dose activity change, negative = inhibition, hits mostly inhibitors; also: potency is read from the fitted curve at half-maximal effect; % is scaled to controls: 0 for no effect and ±100 for the full control effect
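Erythrocytes infected with P. falciparum carrying an integrated firefly luciferase reporter (2% hematocrit, 0.1% parasitemia final) were exposed to compounds in RPMI 1640 with 0.5% Albumax at 37 C, 5% CO2. Growth inhibition was scored as reduced luminescence.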
CHX counter – Cycloheximide Counterscreen for Small Molecule Inhibitors of Shiga Toxin; cell reporter, cycloheximide protein synthesis inhibition counterscreen; max response, %; hit rate 12% among 300,000; AID 2314, 2010; in the data active = max response mostly above about 13%, no sharp cut-off; inactive = mostly below about 14%; also: read at 38.3 µM for the half of the compounds with a filed dose; 0% is about no effect
Shiga toxin inh – A qHTS for Small Molecule Inhibitors of Shiga Toxin; AID 2315, 2010; hit rate 9.2% among 290,000; inhibition, % at 38.7 µM; Vero cells, Shiga toxin protein synthesis inhibition reporter; in the data active = inhibition mostly above about 28%, no sharp cut-off; inactive = mostly below about 43%; also: 0% is about no effect
* = called active by the depositor; i = inactive; u = inconclusive; x = no result given. Unless noted, calls follow the shape of the dose curve; as a rule, active = well fitted inhibition curve with a large enough effect; inconclusive = small, poorly fitted or top-dose-only effect, or another doubt; inactive = no such curve, though single readings can be large or run the other way.

SMILES	Pf growth 96h	HCMV antiviral	Pf growth 48h	CHX counter	Shiga toxin inh
COc1ccc(C(=O)Nc2ccccc2N2CCOCC2)cc1S(=O)(=O)N1CCOCC1	1.9µM*	-24	5.9µM*	x	x
CCOC(=O)c1cnc(-n2nc(C)cc2C)nc1N(CC)CC	x	-20	12µM*	7	14
COc1cc(N)c(C(=O)c2nccc3cc(OC)c(OC)cc23)cc1OC	5.2µM*	31	0%	-2	-9
COC(=O)c1cnc(NC(=O)C2(C)CCCN(C(C)=O)C2)s1 (centres undefined)	x	16	x	x	x
CCOc1ccc2oc(C(=O)Nc3cc(C)ccn3)c(C)c2c1	-26%	43	-2%	x	x
CCOC(=O)c1[nH]c(C)c(C(=O)Nc2ccc3c(c2)OCCO3)c1C	-43%	-74*	u	48*	52*
O=C(CCCOc1ccc(Br)cc1)NCCc1ccc(OC(F)F)cc1	-1%	-16	-6%	7	-6
O=[N+]([O-])c1ccc(Nc2c3ccccc3nc3ccccc23)cc1	64%	-90*	u	15	2
Cc1cc(NC(=O)/C=C/c2ccc(Cl)cc2)no1	45%	10	u	23*	73*
COc1ccc(-n2cc(-c3ccc(Cl)cc3)[nH]c2=S)cc1	u	-16	u	13*	13
CCCOc1cccc(C(=O)NCCCNC(=O)c2ccccn2)c1	25%	u	11%	-1	15
Cc1cccc(NC(=O)c2sc(-n3nc(C)c(CCC(C)C)c3C)nc2C)c1C	x	-1	x	x	x
O=C(CCCC(=O)Nc1ccc(Br)cc1)N/N=C/c1ccccc1	23%	-12	31%	-2	7
CCN(CC)c1ccc2c(C)cc(=O)oc2c1	u	-13	-9%	x	x
Cc1[nH]c2ccc3ccccc3c2c(=O)c1C/C=C/Cl	15µM*	-89*	-36%	9	4
O=C1CS(=O)(=O)C2(C(=O)N(Cc3ccccc3Cl)c3ccccc32)N1c1ccc(F)cc1 (centres undefined)	x	-3	x	x	x
Cc1cc(C)c(NC(=O)NC(=O)c2ccc(F)cc2)c(C)n1	x	-9	64%	28*	34*
O=C(Nc1ccc(Br)cc1)N1CCCCCC1	0%	10	70%	55*	98*
COc1ccc(CNC(=O)C(CC(C)C)NC(=O)c2ccccc2C)cc1 (centres undefined)	12%	-37	u	-1	-13
Cc1nn(CC(=O)N2CCN(C)CC2)c(=O)c2ccccc12	7.4µM*	-2	31%	-4	-29
Cc1cc2ncc(C(=O)Nc3ccsc3C(=O)O)c(C)n2n1	175%	0	i	18*	20
N/C(CN1CCCC1=O)=N\OC(=O)c1ccc(Cl)c(Cl)c1	9%	-8	16%	23*	-6
Clc1ccc(Nc2nc3cccnc3s2)cc1	107%	-5	45%	30*	90*
COc1cccc(N2CCN(Cc3cc(=O)oc4cc(C)ccc34)CC2)c1	x	1	x	x	x
Cn1c(CC(=O)Nc2ccc(Cl)c(Cl)c2)n[nH]c1=S	0.074µM*	45	-3%	-2	-19
SMILES	Pf growth 96h	HCMV antiviral	Pf growth 48h	CHX counter	Shiga toxin inh
CC(C)[C@H](NC(=O)N1CCn2c1nc1ccccc12)C(=O)NCc1ccccc1Cl	u	-23	-13%	-1	23
CNC(=O)C1CCN(C(=O)N2CC(C)Oc3ccc(Cl)cc32)CC1 (centres undefined)	x	17	x	x	x
Cc1cc(C)nc(Nc2nc3ccccc3[nH]2)n1	10%	192	90%	29*	90*
Oc1[nH]c2ccccc2c1N=Nc1ccccn1	x	96	x	x	x
CCOc1ccc2c(c1)c(N=Nc1cccc(C(=O)O)c1)c(O)n2C	u	85	95%	58*	62*
O=C(Nc1nccs1)c1ccc(Cl)nc1	46%	51	56%	26	23
COc1ccc(-c2nc(CCl)cs2)cc1	107%	-36	47%	45*	54*
CCOc1ccccc1C(=O)NCc1ccc2c(c1)CCN2C(=O)c1ccccc1	x	-78*	x	x	x
COc1cccc(CN2c3ccccc3-c3nc(SCC(=O)Nc4ccccc4Cl)ncc3S2(=O)=O)c1	x	-14	x	x	x
COc1ccc(C(C)=O)cc1Cn1c(C)c(C(=O)NCc2cccc(C(F)(F)F)c2)sc1=O	x	-10	x	x	x
O=S(=O)(c1ccc(Br)cc1Cl)N1CCCN(c2ccc(C(F)(F)F)cn2)CC1	x	-22	x	x	x
Cc1ccc(C)c(COC(=O)c2cc(S(=O)(=O)N3CCCCC3)ccc2N2CCOCC2)c1	u	-8	15µM*	x	x
O=c1cc(-c2cccc([N+](=O)[O-])c2)[nH][nH]1	-12%	u	-20%	-4	9
CCOC(=O)c1cnc(SCc2nc(N)nc(Nc3ccc(C)cc3)n2)nc1N	x	-88*	u	13*	16
N#C/C(=N\Nc1ccc(S(=O)(=O)N2CCCCCC2)cc1)C(N)=S	u	-20	-9%	19	32
O=C(O)Cn1ccc2cc(S(=O)(=O)N3CCCCCC3)ccc21	u	-34	11%	-3	3
CC1CCCN(C(=O)c2nn(C)c3c2CSc2ccccc2-3)C1 (centres undefined)	4%	-9	5%	18*	31
O=C(CN1CCN(c2ccccn2)CC1)Nc1ccc(F)c(F)c1	10%	-40	3%	-1	-2
COc1ccc2c(c1)N(C(=O)CN1C(=O)C3CCCCC3C1=O)C(C)(C)C=C2C (centres undefined)	12%	-14	12µM*	-3	-4
Cc1cc(Nc2ccccc2)nn1C(=O)c1ccc([N+](=O)[O-])cc1	9.3µM*	-20	2%	-3	-7
CC1C(=O)N2CCCc3cc(S(=O)(=O)N4CCN(c5ccc(F)cc5)CC4)cc1c32 (centres undefined)	1%	0	-15%	-2	-7
